Measured values published in the supplement of paper PMC6555819.

What was measured:
Assay in all cases: PBM binding z-score (relative to random genomic background probes); higher = stronger binding; sequences stand for … in GC…GCGATTGACAGCGTAGAATGAAGG
[1] = tested on: FXR:RXRa (NR concentration 270 nM, RXRa partner concentration 90 nM)
Summary of the method: (§1)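 The probes on custom Agilent 4×180K protein-binding microarrays were double-stranded, with 34-nt variable regions bearing direct-repeat seeds, single-nucleotide variants, half-site ablations and random human genomic background sequences. Incubation lasted 1 h with ligand-free nuclear receptor dimers in PBS pH 7.4, 2% milk, 0.02% Triton X-100, 1 mM DTT, 0.2 mg/mL BSA and 0.4 mg/ml salmon testes DNA. Antibodies against each partner (one per run) detected bound dimers, and fluorescence scans were regression-normalized. Binding z-scores take the random background probes as reference.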

[2] = tested on: LXRa:RXRa (NR concentration 270 nM, RXRa partner concentration 90 nM)
Summary of the method: as §1

[3] = tested on: LXRa homodimer (NR concentration 270 nM)
Summary of the method: as §1

[4] = tested on: LXRb:RXRa (NR concentration 270 nM, RXRa partner concentration 90 nM)
Summary of the method: as §1

[5] = tested on: LXRb homodimer (NR concentration 270 nM)
Summary of the method: as §1

[6] = tested on: PPARa:RXRa (NR concentration 270 nM, RXRa partner concentration 90 nM)
Summary of the method: as §1

[7] = tested on: PPARg:RXRa (NR concentration 180 nM, RXRa partner concentration 90 nM)
Summary of the method: as §1

[8] = tested on: PPARg:RXRa 270nM:90nM, anti-RXR (NR concentration 270 nM, RXRa partner concentration 90 nM)
Summary of the method: as §1

[9] = tested on: PPARg:RXRa 30nM:10nM, anti-RXR (NR concentration 30 nM, RXRa partner concentration 10 nM)
Summary of the method: as §1

[10] = tested on: PPARg:RXRa 90nM:30nM, anti-RXR (NR concentration 90 nM, RXRa partner concentration 30 nM)
Summary of the method: as §1

[11] = tested on: PPARg:RXRa DBDmut IVT, anti-RXR (DBD mutation: RXRa K156A/R161A, NR concentration 270 nM, RXRa partner concentration 90 nM)
Summary of the method: as §1

[12] = tested on: PPARg:RXRa IVT, anti-PPARg (NR concentration 270 nM, RXRa partner concentration 90 nM)
Summary of the method: as §1

[13] = tested on: PPARg DBDmut:RXRa IVT, anti-PPARg (DBD mutation: PPARg1 K132A/R137A, NR concentration 270 nM, RXRa partner concentration 90 nM)
Summary of the method: as §1

[14] = tested on: PPARg DBDmut IVT, anti-PPARg (DBD mutation: PPARg1 K132A/R137A, NR concentration 270 nM)
Summary of the method: as §1

[15] = tested on: PPARg homodimer (NR concentration 180 nM)
Summary of the method: as §1

[16] = tested on: PXR:RXRa (NR concentration 270 nM, RXRa partner concentration 90 nM)
Summary of the method: as §1

[17] = tested on: PXR homodimer (NR concentration 270 nM)
Summary of the method: as §1

[18] = tested on: RARa:RXR (NR concentration 270 nM, RXRa partner concentration 90 nM)
Summary of the method: as §1

[19] = tested on: RARa homodimer (NR concentration 270 nM)
Summary of the method: as §1

[20] = tested on: RARb:RXRa (NR concentration 270 nM, RXRa partner concentration 90 nM)
Summary of the method: as §1

Sequence	PBM binding z-score [1]	PBM binding z-score [2]	PBM binding z-score [3]	PBM binding z-score [4]	PBM binding z-score [5]	PBM binding z-score [6]	PBM binding z-score [7]	PBM binding z-score [8]	PBM binding z-score [9]	PBM binding z-score [10]	PBM binding z-score [11]	PBM binding z-score [12]	PBM binding z-score [13]	PBM binding z-score [14]	PBM binding z-score [15]	PBM binding z-score [16]	PBM binding z-score [17]	PBM binding z-score [18]	PBM binding z-score [19]	PBM binding z-score [20]
TCTTGTAGATCAACAGGAGGTTAAGAAAGATCGA	0.227	1.19	0.133	0.709	-0.3	1.22	-0.0134	1.2	2.19	1.56	1.3	0.568	0.392	0.445	0.0227	0.753	-0.259	0.995	-0.178	0.617
TCGAGTAGGTTAGGTGCATTCAGAATGGCGTCGA	-0.264	-0.0402	-0.55	0.172	-1.05	0.236	-0.209	0.709	0.736	0.505	1.94	1.03	-0.609	-0.486	-0.132	0.0438	0.333	-0.0756	-0.18	0.175
TAGCCTAGGTCATTGGGACAGTATAGTACGCATC	4.69	3.35	0.922	2.45	0.648	3.84	3.81	3.69	1.27	2.57	3.11	3.8	1.3	0.736	2.9	1.78	-0.233	2.5	0.512	3.75
ACTATTAGTTCACTTAGGGCAACCGATACGACGC	1.66	0.968	0.685	0.657	0.81	0.893	1.04	0.566	0.591	0.169	0.466	0.672	1.13	1.63	0.741	1.86	5.76	0.774	0.399	2.35
ATCTCTAGGTAAGACTCAGTTCAATGAAGAACGC	0.961	1.03	1.15	1.04	1.18	0.681	0.379	0.658	0.44	0.504	1.88	1.16	1.2	1.44	1.39	2.1	2.69	1.34	1.4	0.797
CAAACTAGGTCAAGATCAAAGTCGGTTTGTGCCA	3.58	2.31	0.143	1.67	0.237	4.66	7.62	6.55	4.29	6.19	8.24	8.61	5.86	4.95	2.34	1.31	-0.0944	2.05	0.622	4.02
TCTTGTAGATCAACAGGAGGTTTAGAAAGATCGA	-0.117	-0.19	-0.342	0.0269	-0.559	0.152	-0.195	0.953	2.59	1.93	1.64	0.449	0.726	0.199	0.11	-0.0955	-0.425	0.104	-0.667	-0.271
CGTCCAAGGTCACAGGTCAGTGAAGAGATGACGG	7.44	5.62	1.31	4.1	0.374	6.12	7.73	6.93	3.6	5.82	4	5.24	0.709	0.624	2.75	4.99	0.786	6.06	1.32	5.63
TTACCAAGGTGGAAGGTCGTTGATGCACGCCTTG	0.529	0.656	-0.194	0.41	-0.809	2.03	2.43	4.41	1.94	4.21	-0.302	1.09	-0.236	-1.11	0.535	0.751	-0.0879	1.26	-0.0243	0.885
ATATCTAGGTAAAGATAGTTCAGTGAATGCAAAT	0.0166	3.97	0.545	0.556	0.365	2.2	3.15	1.99	1	1.6	5.82	5.59	2.76	1.53	1.12	0.896	0.584	0.384	0.705	0.775
AGCTCTAGGTAACCAAGTTCAGTGAATGCCGAAC	-0.0702	0.208	0.46	0.265	-0.228	0.481	0.22	0.513	-0.0768	-0.252	3.96	2.07	-0.276	-0.0149	0.421	1.53	1.74	0.198	-0.119	0.793
CCTACTGGGCCAAAGATCATTGATTCCAATGCTC	-0.285	-0.527	-0.374	-0.317	-0.68	3.5	6.88	7.31	6.04	7.74	4.33	4.24	-0.277	0.286	0.269	-0.408	-0.738	-0.185	-0.399	-0.0314
CGAACTAGGTCATCCCGGACAGTGAATACATTGA	4.18	2.56	0.912	2.09	0.361	4.71	7.36	6.47	3.85	6.17	7.94	8.33	3.25	4.44	4.1	1.56	0.96	2.24	1.88	3.69
CAAACTAGGTCAAAAGTCAAAGTCGAGCCAACCA	4.73	3.95	0.814	2.97	0.644	6.39	11.9	9.92	9.77	11	8.48	8.18	0.975	1.19	1.78	2.68	-0.0368	4.56	0.778	3.78
TCTATTAGTTGCTTAGGGCAACCGAAACAGCGGA	0.577	0.582	0.0862	0.602	0.556	0.886	-0.0516	1.87	3.56	2.88	2.15	0.552	0.453	1.28	0.448	0.524	0.123	0.386	0.367	0.946
AGAATGAGGTTACCAACGATCAGGGAAACGCTTG	1.58	5.96	-0.334	2.43	-0.375	3.66	2.78	2.43	0.844	1.7	3.37	3.5	0.997	1.46	0.587	0.991	-0.0709	2.01	-0.203	1.83
ATCTCTAGGTAGAAGTTCAGTGAATCCCGAGGAT	0.0471	0.223	0.0969	0.0752	0.257	2.6	4.33	5.62	4.14	5.52	0.0712	1.23	0.95	0.43	0.271	0.947	1	0.436	0.785	1.07
TATACACGGTCAAAGGCCAGAGTACGAATGTCGA	1.3	3.22	2.75	0.929	1.43	2.04	3.99	4.34	2.65	4.3	0.134	2.39	1.55	1.14	1.12	0.507	0.583	1.13	0.418	2.85
CGAACGAGGGCATGAGTTGATGGCAAATGCCGAT	0.483	0.315	-0.503	-0.235	-0.92	1.4	1.24	1.34	-0.207	0.832	3.03	2.23	-0.341	-0.685	-0.031	0.243	-0.209	0.201	-1.03	1.99
CGTCAAAGTTCAAGGTAACTTAACAGAAAGCAGC	6.07	5.46	2.56	3.35	0.919	4.5	4.23	4.97	1.81	3.84	0.535	1.52	0.657	0.0202	2.33	3.79	2.37	3.17	1.69	4.89
CTCGAAAGGTCGTGCTCAGGGGAGTATACCAAAC	4.81	3.33	0.243	3.32	0.229	4.69	2.3	3.33	0.905	2.16	0.876	1.67	0.228	0.455	1.54	2.79	0.224	3.43	-0.0621	3.88
TGACCAAGGTGAAGGTCGTTGATCCCTCTGTAGA	2.13	1.77	-0.327	1.57	-1.14	2.49	2.18	3.17	0.953	2.49	1.27	2.71	-0.305	-0.387	0.818	1.26	-0.313	1.8	-0.922	2.11
CCTAGCAGGCCAATCTGGGTAACTCAAGGCTTGA	-0.2	-0.684	-0.736	-0.904	-0.796	0.0569	-0.0846	-0.366	-1.08	-0.958	2.34	2.01	-1.19	-0.9	-0.78	-0.754	-0.707	-0.329	-0.678	-0.071
TCGAGTAGGGTAGGGGCATTCAGAATGGCGTCGA	0.264	0.12	0.0875	1.16	1.6	0.956	0.642	1.82	1.02	1.4	1.02	1.33	-0.123	1.32	0.484	0.566	0.395	0.405	0.0821	0.666
TCATATAGGTAAACAAGTGAAAGTCCGTAAGTTA	1.87	1.33	0.256	1.17	0.297	1.58	1.4	2.55	4.08	2.98	3.94	2.87	1.04	0.969	0.811	0.871	0.525	0.876	1.3	0.893
GCTAGTTGGTCAGTAAAAGATCACACACCGGTCG	-0.109	-0.07	0.00819	-0.18	-0.212	-0.194	0.637	-0.0816	-0.233	-0.12	0.304	0.185	-0.527	0.421	0.2	-0.208	-0.161	0.0692	0.555	0.45
ATCCCTAGGTAACCAAGTTCAGTGAATGCCGAAC	0.476	1.09	1.1	0.956	0.382	0.985	0.276	0.246	-0.161	-0.0393	-0.197	0.606	-0.0937	0.0123	0.495	2.03	1.88	0.847	0.816	1.25
TCAGACAGGAGAAGGTAACTCAGGTACGCAGTCG	0.934	1.47	-0.171	0.452	-0.646	0.384	0.666	1.78	3.37	2.69	2.06	-0.153	-0.44	-0.387	0.0505	0.125	-0.21	0.759	0.536	0.225
